# Results reported in PubChem BioAssay (EPA / NIEHS).
# “And” between values parts separate entries of the source, which are not always exact repeats. Equal entries are not always repeated. Results filed as inconclusive are left out. The source made the active and inactive calls. The calls were made as follows, unless noted: active = hit-call score of the fitted dose curve at least 0.9, where 1 is the maximum; inactive = score below 0.9.
# Columns and labels:
# [1] = CCTE_Shafer_MEA_acute_cross_correlation_HWHM: CCTE's Neural Acute Assay for Cross Correlation at Half Width at Half Maximum, Shafer Lab (AID 2284026);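 also: percent change per well from pre-dose baseline in spike cross-correlogram half width; hits are a decrease in cross-correlogram half width relative to DMSO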;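 as to outcome: spontaneous network firing of rat primary cortical neurons on multiwell microelectrode arrays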
# Summary of the method: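 Primary cortex (rat), MEA, DIV 13/15; compound 0.03-40 uM; 40 min pre + 40 min post at 37 C; spike threshold 8x rms; wells need ≥10 active electrodes; endpoint = % change in cross-correlogram HWHM vs baseline, DMSO negative control.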
# [2] = CCTE_Shafer_MEA_acute_synchrony_index: CCTE's Neural Acute Assay for Synchrony, Shafer Lab (AID 2284027);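 also: network synchrony index of spontaneous spiking in primary rat cortical neurons on MEAs; fitted for loss of signal so actives lower synchrony relative to DMSO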
# Summary of the method: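 Spontaneous firing of mature rat cortical networks is captured extracellularly on microelectrode arrays at 37 C, with wells needing ≥10 active electrodes. Each compound (0.03-40 uM) is judged by the change in synchrony index from baseline over 40 min.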
# [3] = molecular target: Estrogen receptor (Homo sapiens) (UniProt P03372); assay: CCTE_Deisenroth_AIME_384WELL_LUC_Active: CCTE's 384-well Estrogen Receptor Transactivation Assay with AIME metabolic competence (ERTA luciferase; metabolism positive), Deisenroth Lab (AID 2284030; active = hit-call score of the fitted dose curve at least 0.9, where 1 is the maximum)
# Summary of the method: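 In this metabolism-positive format, a 2-hour exposure to alginate-immobilized rat S9 precedes a 24 hour luciferase transactivation readout in VM7Luc4E2 cells. Dosing spans 10 concentrations from 0.002 to 200 uM.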
# [4] = molecular target: Estrogen receptor (Homo sapiens) (UniProt P03372); assay: CCTE_Deisenroth_AIME_384WELL_LUC_Inactive: CCTE's 384-well Estrogen Receptor Transactivation Assay without AIME metabolic competence (ERTA luciferase; metabolism negative), Deisenroth Lab (AID 2284038; active = hit-call score of the fitted dose curve at least 0.9, where 1 is the maximum;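 also: VM7Luc4E2 breast cells given medium preincubated 2 h with S9-free microspheres; hits raise estrogen receptor luciferase signal so potencies reflect agonists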)
# Summary of the method: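 Chemicals (10-point series, 0.002 - 200 uM) were incubated 2 hours with alginate-water microsphere lids lacking S9, then the conditioned medium was transferred to VM7Luc4E2 breast cells for 24 hour. Luciferase induction was read by bioluminescence, fitted upward relative to 17beta-estradiol.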
# [5] = CCTE_Shafer_MEA_dev_firing_rate_mean: CCTE's Neural Network Formation Assay for Mean Firing Rate, Shafer Lab (AID 2284031);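 also: AUC of well mean spike rate recorded on DIV 5 7 9 and 12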;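 as to AC50: curve fitted for loss of firing so AC50 reflects decreased mean firing rate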
# Summary of the method: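 Developing rat cortical networks on MEA plates undergo 12-day compound exposure. Firing frequency, averaged across active electrodes, is integrated as area under the curve over four recording days, referenced to DMSO.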
# [6] = CCTE_Shafer_MEA_dev_per_burst_spike_percent: CCTE's Neural Network Formation Assay for Percent of Spikes in a Burst, Shafer Lab (AID 2284032);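 as to AC50: fitted as a decrease in burst spike percentage below DMSO baseline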
# Summary of the method: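 Rat primary cortical neurons on 16-electrode MEA wells, dosed from plating day 0 for 12 days with renewal on DIV 5 and 9; spikes-in-bursts percentage averaged over bursting electrodes, collapsed as AUC across days 5, 7, 9, 12; loss direction versus DMSO.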
# [7] = CCTE_Shafer_MEA_dev_active_electrodes_number: CCTE's Neural Network Formation Assay for Number of Active Electrodes, Shafer Lab (AID 2284040; active = hit-call score of the fitted dose curve at least 0.9, where 1 is the maximum;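 also: potency for loss of active electrodes versus DMSO so lower counts are hits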)
# Summary of the method: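 Rat cortical primary cultures, 1.5 x 10^5 cells/well, PEI-coated MEA, laminin drop. Continuous exposure DIV 0–12; full media/compound change DIV 5, 9. Readout: electrodes with mean firing ≥5 spikes/min; AUC across days; loss vs DMSO.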
# [8] = molecular target: Estrogen receptor (Homo sapiens) (UniProt P03372); assay: CCTE_Deisenroth_AIME_96WELL_LUC_Inactive: CCTE's 96-well Estrogen Receptor Transactivation Assay without AIME metabolic competence (ERTA luciferase; metabolism negative), Deisenroth Lab (AID 2284025; active = hit-call score of the fitted dose curve at least 0.9, where 1 is the maximum)
# Summary of the method: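 VM7Luc4E2 breast cells, luciferase read 24 h after dosing with medium pre-incubated 2 h on alginate-water lids (metabolism negative). 10-point series 0.002–200 uM, single technical replicate, n≥4; fit relative to 17beta-estradiol.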
# [9] = CCTE_Deisenroth_AIME_96WELL_CTox_Active: Cytotoxicity Assessment (CTOX) in CCTE's 96-well Estrogen Receptor Transactivation Assay with AIME metabolic competence (metabolism positive), Deisenroth Lab (AID 2284028; active = hit-call score of the fitted dose curve at least 0.9, where 1 is the maximum)
# Summary of the method: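 Chemicals (0.002–200 uM) were first incubated 2 h with alginate-immobilized phenobarbital/beta-naphthoflavone-induced male rat liver S9; conditioned medium then went onto VM7Luc4E2 cells for 24 h, with viability read by protease-substrate fluorescence, fitted bidirectionally.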
# [10] = CCTE_Deisenroth_AIME_96WELL_CTox_Inactive: Cytotoxicity Assessment (CTOX) in CCTE's 96-well Estrogen Receptor Transactivation Assay without AIME metabolic competence (metabolism negative), Deisenroth Lab (AID 2284029; active = hit-call score of the fitted dose curve at least 0.9, where 1 is the maximum)
# Summary of the method: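 Chemicals (10-point series, 0.002-200 uM) were incubated 2 h with alginate-water microspheres lacking S9. The conditioned medium was then transferred onto VM7Luc4E2 cells for 24 h. Viability was measured by protease-substrate cleavage to a fluorescent probe, with loss of signal fitted bidirectionally; n≥4 experimental replicates.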
# Estrogen receptor (Homo sapiens), sequence (P03372 whole entry, looked up): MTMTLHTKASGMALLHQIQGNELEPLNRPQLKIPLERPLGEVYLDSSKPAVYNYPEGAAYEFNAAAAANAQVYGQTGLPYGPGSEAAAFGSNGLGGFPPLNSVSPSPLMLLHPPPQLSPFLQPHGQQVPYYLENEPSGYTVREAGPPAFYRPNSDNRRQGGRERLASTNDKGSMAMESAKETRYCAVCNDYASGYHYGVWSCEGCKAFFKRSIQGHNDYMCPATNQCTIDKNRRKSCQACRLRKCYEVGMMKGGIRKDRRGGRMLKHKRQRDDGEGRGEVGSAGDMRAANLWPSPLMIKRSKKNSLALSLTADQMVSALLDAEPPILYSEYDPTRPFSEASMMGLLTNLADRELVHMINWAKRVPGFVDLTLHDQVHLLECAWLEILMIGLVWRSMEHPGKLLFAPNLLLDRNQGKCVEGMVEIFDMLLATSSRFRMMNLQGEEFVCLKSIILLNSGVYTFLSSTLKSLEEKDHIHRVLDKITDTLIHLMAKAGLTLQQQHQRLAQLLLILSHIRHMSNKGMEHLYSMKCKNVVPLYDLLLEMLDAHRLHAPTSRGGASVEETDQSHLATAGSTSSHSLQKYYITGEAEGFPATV
smiles,measurement,setting,value
c1ccc(C(O[C@@H]2CCCN(CCc3ccc4c(c3)OCO4)C2)c2ccccc2)cc1,outcome,[1],inactive
same,outcome,[2],inactive
same,AC50,[3],29.1 µM (active)
same,outcome,[4],inactive
CC(C)C(=O)Nc1ccc([N+](=O)[O-])c(C(F)(F)F)c1,AC50,[1],5.73 µM (active)
same,outcome,[2],inactive
COc1cc(C(C)C)c2c(c1)S(=O)(=O)N(COc1cc(=O)n3cccc(OCCN4CCCCC4)c3n1)C2=O,AC50,[1],7.59 µM (active)
same,AC50,[2],7.39 µM (active)
CCCCCCCC/C=C\CCCCCCCC(=O)OC[C@@H](O)[C@H]1OC[C@H](O)[C@H]1O,outcome,[1],inactive
same,outcome,[2],inactive
C=CCc1cc(S(=O)(=O)c2ccc(O)c(CC=C)c2)ccc1O,outcome,[1],inactive
same,outcome,[2],inactive
Cc1ncc([C@@H](CCCCCCc2ccc3c(n2)NCCC3)CC(=O)O)cn1,outcome,[1],inactive
same,outcome,[2],inactive
c1ccc2c(c1)-c1cccc3c1c-2cc1ccccc13,outcome,[3],inactive
same,outcome,[5],inactive
same,outcome,[6],inactive
same,outcome,[4],inactive
same,AC50,[7],7.57 µM (active)
CCCCC(CC)C(=O)OCCOCCOCCOC(=O)C(CC)CCCC (stereo not drawn),outcome,[1],inactive
same,outcome,[2],inactive
same,outcome,[3],inactive
same,outcome,[4],inactive
CCn1nc(C)c2c1C(=O)NCC(c1ccc(O)cc1)=N2,outcome,[3],inactive
same,outcome,[4],inactive
CCN(CC)C(=S)SSC(=S)N(CC)CC,outcome,[8],inactive
same,outcome,[9],inactive
same,outcome,[10],inactive
same,outcome,[3],inactive
same,AC50,[5],98.7 nM (active) and 42.1 nM (active)
same,AC50,[6],143 nM (active) and 47.8 nM (active)
same,AC50,[7],118 nM (active) and 54.8 nM (active)
c1ccc2ncccc2c1,outcome,[3],inactive
same,outcome,[4],inactive
CCc1ccc(O)c(C(C)(C)C)c1,outcome,[1],inactive
same,outcome,[2],inactive
CC(C)c1nnc2ccc(-c3ocnc3-c3cc(F)ccc3F)cn12,outcome,[3],inactive
same,outcome,[4],inactive
